Shown is part of a subset that was picked to be rich in hits.
Methyltransferases = Primary Screen for Target Class Profiling of Small Molecule Inhibitors of Methyltransferases | hit rate 3.9% among 25,000 | calls only at 40 µM | purified enzyme, MTase-Glo SAH luminescence; stronger effect = lower value; call rule not given here
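Each enzyme was reacted with SAM and its substrate, with compounds tested once at 40 uM; SAH formed was read by MTase-Glo luminescence.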
The depositor's hits bear a star. % is set by controls: 0 for no effect and ±100 for the full control effect.

`NC(N)=NC(=O)c1nc(Cl)c(N2CCCCCC2)nc1N` gave Methyltransferases inactive.
C/C=C1\[C@H](O[C@@H]2O[C@H](CO)[C@@H](O)[C@H](O)[C@H]2O)OC=C(C(=O)OC)[C@H]1CC(=O)O was read as Methyltransferases inactive.
For CC1CCC(NC(=O)C2(C)Cn3c(cc4sccc43)C(=O)N2Cc2ccccc2)CC1 (configuration not stated) the results were Methyltransferases inactive.
CCC1C(=O)N(C)c2cnc(Nc3ccc(C(=O)NC4CCN(C)CC4)cc3OC)nc2N1C1CCCC1 (configuration not stated) was read as Methyltransferases active.
Screening CN(Cc1cccs1)c1ncnc2ccc(-c3ccc4c(c3)OCO4)cc12 returned Methyltransferases active.
COC(=O)c1cccc(Nc2ncnc3ccc(C)cc23)c1 was read as Methyltransferases inactive.
For C=CC[N+]1([C@H]2C[C@H]3[C@@H]4CC[C@H]5C[C@H](OC(C)=O)[C@@H](N6CCCCC6)C[C@]5(C)[C@H]4CC[C@]3(C)[C@H]2OC(=O)CC)CCCCC1 the results were Methyltransferases active.
`Cc1ccc(NC(=O)Cn2nc3n(CCc4ccccc4)c(=O)c4ccccc4n3c2=O)cc1C` gave Methyltransferases inactive.
For O=C(NCCCc1ccccc1)C1CCC(CNS(=O)(=O)c2cccc3nsnc23)CC1 (configuration not stated) the results were Methyltransferases inactive.
`CC(C)Oc1ccc(CN2C(=O)c3nc4ccccc4n3CC2(C)C(=O)NC2CCCCC2)cc1` (configuration not stated) gave Methyltransferases inactive.
`COc1ccc(N2CCN(c3nc(C(=O)NCc4cccc(C)c4)cs3)CC2)cc1` gave Methyltransferases inactive.
For CCC(C)NC(=O)Cn1ccc2cc(S(=O)(=O)N3CCCC3)ccc21 (configuration not stated) the results were Methyltransferases inactive.
Screening N.N.N.N.N.N.N.N.N.N.N.N.N.N.O.O.[Ru+4].[Ru+5].[Ru+5] returned Methyltransferases active.
Screening Cc1ccc(NC(=O)Cn2c(=O)oc3cc(S(=O)(=O)N4CC(C)CC(C)C4)ccc32)cc1C (configuration not stated) returned Methyltransferases inactive.
CCCCOC(=O)COc1ccc2c(-c3ccccc3)cc(=O)oc2c1 was read as Methyltransferases inactive.
For COc1cc(NS(=O)(=O)c2cc3c(cc2C)n(C)c(=O)n3C)cc(OC)c1 the results were Methyltransferases inactive.
`CC1=C2CC3C(CCC3(C)O)C(C)(O)CC2OC1=O` (configuration not stated) gave Methyltransferases active.
`O=S(=O)(Nc1cccc2ccccc12)c1ccc2[nH]c3c(c2c1)CCCC3` gave Methyltransferases inactive.
`CC/C=C\CCO[C@@H]1O[C@H](CO)[C@@H](O)[C@H](O)[C@H]1O` gave Methyltransferases active.
`CCC(C)NC(=O)c1ccc2c(=O)n(C)c3nn(CC(=O)NC4CCCC4)c(=O)n3c2c1` (configuration not stated) gave Methyltransferases inactive.
O=C(Nc1cccc(Nc2cc(Nc3cccc(C(F)(F)F)c3)ncn2)c1)C1CC1 was read as Methyltransferases active.
For O=C(Cc1c[nH]c2ccccc12)NCCc1c[nH]c2ccc(Cl)cc12 the results were Methyltransferases inactive.
`N#Cc1ccc(CN2CCC3(CNc4ccccc4[S+](=O)([O-])N3)C2)cc1` (configuration not stated) gave Methyltransferases inactive.
`CCN(CC)c1nc2c(-c3ccc(F)cc3)nnn2c2ccccc12` gave Methyltransferases inactive.
CCC(C)NC(=O)c1ccc2c(=O)n(C)c3nn(CC(=O)c4ccc(OC)cc4)c(=O)n3c2c1 (configuration not stated) was read as Methyltransferases inactive.
For Cc1cc2c(cc3n2CC(C)(C(=O)NC2CCCCCC2)N(c2cc(Cl)ccc2C)C3=O)o1 (configuration not stated) the results were Methyltransferases inactive.
C[C@@H]1CN(c2c(F)c(F)c3c(=O)c(C(=O)O)cn(C4CC4)c3c2F)C[C@H](C)N1 was read as Methyltransferases inactive.
Screening Cc1ccc(Cn2c(=O)c3ccc(C(=O)NC(C)C)cc3n3c(=O)n(CC(=O)c4ccccc4)nc23)cc1 returned Methyltransferases inactive.
CC(C)(O)C1CC=C(C(=O)OCC2OC(Oc3c(O)cc(C(=O)O)cc3O)C(O)C(O)C2O)CC1 (configuration not stated) was read as Methyltransferases active.
Screening Cc1ccc(CNC(=O)c2ccc3c(=O)[nH]c4c(C(=O)NCC5CCCO5)sc(=S)n4c3c2)cc1 (configuration not stated) returned Methyltransferases inactive.
For Cc1ccc(NC(=O)N2CCn3c(C)ccc3C2C(C)C)c(Cl)c1 (configuration not stated) the results were Methyltransferases inactive.
Screening COc1ccc(CC(NC(C)=O)C(=O)O)cc1 (configuration not stated) returned Methyltransferases active.
For CN(CC(=O)N1CCOCC1)S(=O)(=O)c1ccc2c(c1)CCCC(=O)N2 the results were Methyltransferases inactive.
O=C(Cn1ccc2cc(S(=O)(=O)N3CCCC3)ccc21)NCc1cccs1 was read as Methyltransferases inactive.
For COc1c2c(c(C)c3c1C(=O)OC3)O[C@@]1(C)CC(O)C(C(C)(C)O)[C@](C)(CCC(=O)O)[C@H]1C2 (some centres not stated) the results were Methyltransferases inactive.
Screening Cc1ccc2c(c1)C1C=CCC1C(c1ccccc1Cl)N2 (configuration not stated) returned Methyltransferases inactive.
Screening Cn1c(=O)n(C)c2cc(S(=O)(=O)N3CCN(Cc4ccc5c(c4)OCO5)CC3)ccc21 returned Methyltransferases inactive.
Screening Cc1ccc(NC(=O)CSc2nnc3n(C)c(=O)c4ccc(C(=O)NC5CCCCC5)cc4n23)cc1 returned Methyltransferases inactive.
Cc1ccccc1CN1C(=O)c2nc3ccccc3n2CC1(C)C(=O)NC1CCCC(C)C1C (configuration not stated) was read as Methyltransferases inactive.
`CN1C(=O)c2cc(C(=O)NCCCN3CCOCC3)nn2CC1(C)C(=O)NC1CCCCCC1` (configuration not stated) gave Methyltransferases inactive.
Screening O=C1NC(=O)C(c2cnc3ccccn23)=C1c1cn2c3c(cc(F)cc13)CN(C(=O)N1CCCCC1)CC2 returned Methyltransferases active.
`CCCn1c(=O)c2ccccc2n2c(SCC(=O)Nc3cc(Cl)ccc3OC)nnc12` gave Methyltransferases inactive.
For CCN1CCC(n2cc(CNc3cc(Cl)c4ncc(C#N)c(Nc5ccc(F)c(Cl)c5)c4c3)nn2)CC1 the results were Methyltransferases active.
For CCCn1c(=O)c2ccc(C(=O)NCC(C)C)cc2n2c(=O)n(CC(=O)Nc3ccccc3)nc12 the results were Methyltransferases inactive.
`CC1CCCCC1NC(=O)C1(C)Cn2c(cc3occc32)C(=O)N1Cc1ccc(F)cc1` (configuration not stated) gave Methyltransferases inactive.
COc1ccc2cc3n(c2c1)CC(C)(C(=O)NCC1CCCO1)N(Cc1ccccc1OC)C3=O (configuration not stated) was read as Methyltransferases inactive.
